The whole screen tested about 94,000 compounds, of which about 6,200 (6.6%) were called active. Entries that show only a call come without a potency. Roughly 31% stayed inconclusive and do not appear here. This is one part of a sample in which actives are shown more often than they occur. Calls follow the shape of the dose curve; as a rule, active = well fitted inhibition curve with a large enough effect; inconclusive = small, poorly fitted or top-dose-only effect; inactive = flat fitted curve, though single readings scatter.
assay: Cytotoxic Profiling in HEK 293 Cell Line of Diverse Libraries Using Quantitative High-Throughput Screening; conditions: HEK 293 viability, ATP luminescence (CellTiter-Glo), 48-72 h; series mostly up to 115 µM; also: nearly all actives have a fitted effect of over 60% in size
Outline: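 qHTS cytotoxicity; HEK 293, 250 cells/well; compound pinned; 48 or 72 hr, 37 degree Celsius, 5% CO2, 95% humidity; CellTiter-Glo, 10 min RT; luminescence (ATP).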
Potency is read from the fitted curve at half-maximal effect.

Compound | Potency
Cn1nc(C(=O)N2CCC(N3C(=O)C(O)C34CCCCC4)CC2)c2ccccc21 (configuration not stated) | inactive
CN(C)[C@@H]1[C@@H](NC(=O)CCn2cnc3ccccc3c2=O)[C@H]2CCO[C@H]21 | inactive
CC(C)(C)c1cc(CC2(NCc3ccc(C#N)cc3)COC2)no1 | inactive
CC[C@H]1CN(C(=O)c2cccnc2)CC[C@H]1CC(=O)NCc1cccnc1 | inactive
Cn1cc(CN2CCN(Cc3ccccc3)CC2)ccc1=O | inactive
Cc1ccc(CN2CCOC[C@H]2c2ncc(-c3cccc(F)c3)[nH]2)cc1 | 70.8 µM (active)
CN(C)CCNC(=O)[C@H]1C[C@@](C)(C(=O)O)N(C)[C@H]1c1ccc(Cl)cc1 | inactive
O=C(NCc1ccc2c(c1)OCO2)C1CCCN(Cc2cccc(-c3cccs3)c2)C1 (configuration not stated) | 28.2 µM (active)
C[S+](=O)([O-])NC1CC2(CCN(Cc3ccc(O)cc3)CC2)c2ccccc21 (configuration not stated) | inactive
COc1ccc2[nH]c(C(=O)N[C@@H]3CN(S(C)(=O)=O)C[C@H]3CN(C)C)cc2c1 | inactive
COCC1(CNS(=O)(=O)c2ccc(F)cc2)C[C@@H](O)[C@@H](O)C1 (some centres not stated) | inactive
COc1ccc(C(=O)NCC23CCC=C2N(C)C(=O)CC3)cc1OC (configuration not stated) | inactive
O=C(C1CCCC1)N1Cc2ccccc2CC2(CCCCN2CC2CCNCC2)C1 (configuration not stated) | 25.1 µM (active)
CN(Cc1ccccc1)Cc1ccc(F)cc1 | inactive
COc1ccc(CNC(=O)C2CCCCN2Cc2ccc(-c3ccccc3OC)cc2)cc1 (configuration not stated) | 31.6 µM (active)
Cc1nsc(NC(=O)N2CCC(CO)CC2)n1 | inactive
O=C(Nc1cccn2nc(C3CCC3)nc12)c1cccc(F)c1 | 39.8 µM (active)
Cc1ccc(-c2cccc(CN3CCCC3C(=O)NCC(F)(F)F)c2)cc1Cl (configuration not stated) | 31.6 µM (active)
COc1cc(OC)c(NC(=O)N2CCCC2c2nncn2C2CCCC2)cc1Cl (configuration not stated) | inactive
COCC(=O)Nc1nc2c(s1)C[C@@H]1[C@](C)(CO)[C@H](O)CC[C@@]1(C)[C@@H]2CC(=O)NCCN1CCOCC1 | inactive
c1cncc(-c2cnc([C@@H]3COCCN3Cc3cnc4ccccc4c3)[nH]2)c1 | inactive
C#CCNC(=O)C1CCN(Cc2ccccc2-c2ccccc2F)CC1 | inactive
CCCNC(=O)N1CCOC[C@H](Oc2cccnc2)C1 | inactive
COCc1nc(C2CCN(C(=O)c3ccoc3)C2)no1 (configuration not stated) | inactive
CC(=O)N1CCOc2ccc(CCC(=O)NCc3nc4ccccc4n3C)cc2C1 | inactive

Compound | Potency
Cc1ccc([S+](=O)([O-])N2CCN(C(=O)c3nc4cccnc4n(C4CCCC4)c3=O)CC2)cc1 | 39.8 µM (active)
CCC(C(=O)Nc1ccc2c(c1)CN(Cc1cc(F)cc(F)c1)C(=O)CO2)c1ccccc1 (configuration not stated) | 44.7 µM (active)
O=C(NC1CCCN(CCn2nc3n(c2=O)CCCC3)C1)c1ccc(F)cc1 (configuration not stated) | inactive
COc1ccc(NC(=O)O[C@@H]2CO[C@H]3[C@@H]2OC[C@@H]3NC(=O)NC2CCCCC2)cc1 | inactive
NCC(=O)N1Cc2ccccc2CC2(CCCCN2CC2CCOCC2)C1 (configuration not stated) | inactive
Cc1cccc(CN2CCc3ncc(C(=O)NCc4ccccc4)n3CC2)n1 | 100 µM (active)
O=C(NCc1ccc(F)c(F)c1)c1ccc2nnc(-c3cccnc3)n2c1 | inactive
O=C(NCCc1ccccc1)NC1CCc2nn(CC3CC3)c(=O)n2CC1 (configuration not stated) | inactive
FC(F)(F)c1cccc(-c2cc(C3=CCOCC3)c3cncn3c2)c1 | 100 µM (active)
O=C(N1CCC(Cc2nc(-c3ccccc3)n[nH]2)C1)C1(c2ccccc2)CC1 (configuration not stated) | 44.7 µM (active)
O=C(c1ccc2c(c1)OCO2)N1CCN(c2ccc(Cl)nn2)C(=O)C1 | inactive
O=C(c1cnccn1)N1CCC(NCc2cc3n(n2)CCCNC3)CC1 | inactive
CC(C)CCN(C1CCOCC1)C1CCN(Cc2cccnc2)CC1 | inactive
CCOCC(=O)N[C@@H]1c2ccccc2C2(CCNCC2)[C@H]1OC | inactive
CC(=O)N1CCN(C(=O)C[C@@H]2c3nc(NC(=O)c4cccs4)sc3C[C@@H]3[C@](C)(CO)[C@H](O)CC[C@]32C)CC1 | inactive
Cc1cc(C)n(CCC(=O)N[C@@H]2CN(S(C)(=O)=O)C[C@H]2CN(C)C)n1 | inactive
Cn1c([C@H]2CCN(C3CCOCC3)C2)nc2ccccc21 | inactive
C=CCN1CCC2(CCC1=O)CN(Cc1ncc[nH]1)CCN2C (configuration not stated) | inactive
CCN1CCN(C(=O)c2ccc3nnc(Cc4ccc(Cl)cc4)n3c2)CC1 | inactive
NC(=O)[C@@H]1C[C@H](Oc2ccccc2)CN1C(=O)Cc1cccc(F)c1 | inactive
COc1ccc(C(=O)NCc2nnc3ccc(-c4ccccc4)nn23)c(OC)n1 | inactive
Cc1nn(-c2ccccc2)c2c1C(C(C)C)N(C1CN(C(=O)c3ccccc3Cl)C1)C2=O (configuration not stated) | inactive
COc1ccccc1Nc1ccnc(N2CCC(C(=O)NCc3cccc(Cl)c3)CC2)n1 | 39.8 µM (active)
CN(C)C(=O)C1CN(C(=O)c2ccccc2Cl)CC12CCOCC2 (configuration not stated) | inactive
CC(=O)Nc1cccc(OCC2CN(Cc3cccc(C(F)(F)F)c3)C(=O)c3c(ccnc3-c3ccc(OCC(=O)O)cc3)O2)c1 (configuration not stated) | inactive

Compound | Potency
CCOc1ccccc1C(=O)N1CCC(N2CC3CC(C2)[C@H]2CCCC(=O)N2C3)CC1 (some centres not stated) | inactive
O=C(NCc1ccc(C(F)(F)F)cc1)c1ccc2nnc(-c3ccc(C(F)(F)F)cc3)n2c1 | 35.5 µM (active)
Cc1cc(C[C@@H]2COC[C@@H]2NC(=O)C2CCN(C(=O)N(C)C)CC2)on1 | inactive
CCCNC(=O)N(C1CCOCC1)C1CCN(C(=O)c2ccc(F)c(F)c2)CC1 | inactive
CCN(Cc1cnn(CC)c1)C(=O)C1CCCCC(=O)N1Cc1cccc(OC)c1 (configuration not stated) | inactive
O=C(O)C[C@@H]1CCN(S(=O)(=O)c2ccccc2)C[C@@H]1CC1=NCCc2cc(F)ccc21 | inactive
COc1cccc(CN2CCC(N3C(=O)c4c(c(C)nn4-c4ccccc4)C3C3CC3)CC2)c1 (configuration not stated) | 35.5 µM (active)
CCCCCC(=O)Nc1nc2c(s1)C[C@@H]1[C@](C)(CO)[C@H](O)CC[C@@]1(C)[C@@H]2CC(=O)N1CCC(C(N)=O)CC1 | inactive
COc1ccccc1-c1cc(C(=O)NCc2cnn(C)c2)c2c(c1)N(C)CCO2 | inactive
COc1ccccc1N1CCN(C(=O)C2CCCN(C(=O)c3ccccc3)CCC(=O)NCC2)CC1 (configuration not stated) | inactive
Cc1ccc(N2CC(Cc3ccccc3)N(C(=O)c3ccnn3C)CC2=O)cc1 (configuration not stated) | inactive
CN(CCc1ccccn1)[C@@H]1[C@H](O)[C@H](CO)O[C@@H]1CNS(=O)(=O)c1cccs1 | inactive
CCCOCCCNC(=O)c1c(C)noc1-c1ccccc1Cl | inactive
O=C(C1NCCc2[nH]cnc21)N1CCc2nnc(-c3ccccc3)n2CC1 (configuration not stated) | inactive
CCOc1ccccc1NC(=O)Cn1c(=O)n(-c2ccccc2)c(=O)c2c1cc(C)n2C | inactive
Cc1ccc(CN2CCN(c3nc4ccccc4o3)CC2CCO)cc1 (configuration not stated) | 44.7 µM (active)
COc1cccc(-c2ccc(CN3CCCC3C(=O)NCc3ccccc3Cl)cc2)c1 (configuration not stated) | 31.6 µM (active)
COc1ccc(C2Cn3cnc(C(=O)N4CCC(C(=O)NCc5cccc(F)c5)CC4)c3CO2)cc1 (configuration not stated) | inactive
O=C(NCCCN1CCCCC1)C1CCN(C(=O)N2CC3CC(C2)[C@H]2CCCC(=O)N2C3)CC1 (some centres not stated) | inactive
Cn1cc(C#N)cc1-c1nc(COc2ccccc2)nn1CC(F)(F)F | inactive
O=C(Cc1ccc(F)cc1)NC1CCN(c2cc(-c3ccc(Cl)cc3)[nH]n2)CC1 | inactive
Cc1cc2nc3n(c(=O)c2n1CC(=O)Nc1cccc(C(F)(F)F)c1)CCCC3 | 28.2 µM (active)
CC(C)C(=O)N1CC(n2cc(COc3ccc(F)cc3)nn2)C1 | inactive
CCCN1C(=O)[C@H]2CC[C@@H]1CN(C(=O)c1nc(-c3ccccc3)[nH]c1C)C2 | inactive
COCC(=O)N1CCCN(Cc2ccncc2)C(c2ccccc2)CC(=O)NCC1 (configuration not stated) | inactive

Compound | Potency
CC1CCN([C@@H]2[C@H](O)[C@H](CO)O[C@@H]2CNC(=O)Nc2ccccc2)CC1 | inactive
CC(C)(CC(=O)O)CC(=O)N[C@H]1CO[C@H]2[C@@H]1OC[C@@H]2Nc1nccc(-c2ccc3c(c2)OCO3)n1 | inactive
COc1ccccc1C(=O)N1CCC2(CC1)CC(=O)c1ccccc1O2 | 112 µM (active)
COc1cccc(C(=O)N2C(C(=O)NC3CC3)COC23CCN(C(=O)c2ccc(F)cc2)CC3)c1 (configuration not stated) | inactive
O=C1NCc2ccccc2CC12CCCCN2Cc1cccc(F)c1F (configuration not stated) | 50.1 µM (active)
Cc1ncsc1C1N(C2CCN(C(=O)C3CC3)CC2)C(=O)C12CCCC2 (configuration not stated) | inactive
NC1CCCCN(C(=O)c2ccc3n[nH]nc3c2)C1 (configuration not stated) | inactive
CN1Cc2ccc(CN(C)C(=O)C3CCN(Cc4ccco4)CC3)cc2C1 | inactive
CC(C(=O)NC1CCCCC1)[C@@H]1CC[C@@]2(C)CC[C@H](N[S+](C)(=O)[O-])[C@@H](C)[C@@H]2[C@H]1O (some centres not stated) | inactive
CN(C)C(=O)c1n[nH]c2c1CN(C(=O)c1ccccc1Br)CC2 | inactive
COC(=O)CCNC(=O)C1c2ccccc2C(=O)N(CC(C)C)C12CCCC2 (configuration not stated) | inactive
COc1ccccc1C(O)c1nc(Nc2ccc(C(F)(F)F)cc2)n[nH]1 (configuration not stated) | 89.1 µM (active)
COc1cccc(NC(=O)NC[C@H]2O[C@@H](CO)[C@@H](O)[C@H]2N(C)CCN(C)C)c1 | inactive
CN1c2cc(C(=O)Nc3ccccc3)ccc2C(=O)N2CCCCCC21 (configuration not stated) | 79.4 µM (active)
COc1cc(C(=O)N2CCCN(S(C)(=O)=O)c3ccccc32)cc(OC)c1OC | inactive
C=CCNC(=O)C[C@@H]1CCN(C(=O)c2cccnc2)C[C@@H]1CC | inactive
O=C(c1ccccc1Cl)N1CCN(C(=O)c2nc3cccnc3n(Cc3ccccc3)c2=O)CC1 | inactive
COc1ccc(C(=O)N2CCC([C@@H]3CNC[C@H]3CO)CC2)cc1OC | inactive
O=C(CCC[C@@H]1[C@H]2CCCN3CCC[C@@H](CN1C(=O)c1cccnc1)[C@@H]23)NCCCc1ccccc1 | inactive
CN(CCNC(=O)C1CCCN(S(C)(=O)=O)CCC(=O)NCC1)C1CCCCC1 (configuration not stated) | inactive
Cc1ccc(C(=O)N2CCC(C(=O)N3CCC(N4CCOCC4=O)CC3)CC2)cc1 | inactive
CC(C)C1=NOC2(CCN(C3CCCCC3)CC2)C1 | inactive

From PubChem BioAssay AID1345083 (National Center for Advancing Translational Sciences (NCATS), 2018)
